PGK inhibitor: inhibitors of T. brucei phosphoglycerate kinase; PGK/GAPDH coupled, Kinase-Glo luminescence, 60 min; Potency, µM (highest dose often 57.5 µM), without a hit: at the highest dose activity change, negative = inhibition, hits mostly inhibitors; 0.043% of 380,000 active; AID 602233; further: nearly all actives have a fitted effect of over 60% in size
Target sequence (P07378 whole entry, looked up): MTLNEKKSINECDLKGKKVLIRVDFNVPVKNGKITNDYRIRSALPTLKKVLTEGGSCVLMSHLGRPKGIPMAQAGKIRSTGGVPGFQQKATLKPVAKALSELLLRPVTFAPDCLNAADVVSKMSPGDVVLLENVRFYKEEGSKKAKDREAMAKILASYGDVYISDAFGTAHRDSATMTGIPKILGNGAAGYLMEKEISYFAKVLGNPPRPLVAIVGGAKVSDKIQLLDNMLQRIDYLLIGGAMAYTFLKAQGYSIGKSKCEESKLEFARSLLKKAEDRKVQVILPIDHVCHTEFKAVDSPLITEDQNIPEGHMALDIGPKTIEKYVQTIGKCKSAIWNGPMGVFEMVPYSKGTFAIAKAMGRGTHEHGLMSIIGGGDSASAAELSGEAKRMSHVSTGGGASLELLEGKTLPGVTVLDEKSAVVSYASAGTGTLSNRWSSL
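Recombinant glycosomal PGK reaction used 1,3-bisphosphoglycerate generated in-well by GAPDH (100nM final) in 100mM TEA pH 7.6, 5mM MgCl2, 0.01% Tween-20. After 60 minutes at room temperature, ATP was read by Kinase-Glo Plus luminescence end-point.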
Tb PFK block: blocks T. brucei phosphofructokinase; O15648; T. brucei PFK, ADP-Glo luminescence; Potency, µM (series often up to 57.5 µM), inactives show at the top dose activity, negative = inhibition, hits mostly inhibitors; 0.17% of 330,000 active;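 further: 0% = uninhibited 1x PFK enzyme wells and -100% = no-enzyme wells; nearly all actives have a fitted effect of over 60% in size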
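In TEA buffer at pH 8.0 with 5 mM MgCl2, enzyme (1.25 nM) converted F6P (0.5 mM) and ATP (0.1 mM) for 45 min at room temperature. ADP product was read by luciferase luminescence.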
RGS4 inhibitor: human RGS4 inhibition | P49798 | Transcreener GDP fluorescence polarization, RGS4-accelerated GTP hydrolysis | Potency, µM (series often up to 114 µM), inactives show top-dose activity change, negative = inhibition, usual class: inhibitors | 0.039% of 390,000 active; further: nearly all actives have a fitted effect of over 75% in size
Target sequence (P49798 whole entry, looked up): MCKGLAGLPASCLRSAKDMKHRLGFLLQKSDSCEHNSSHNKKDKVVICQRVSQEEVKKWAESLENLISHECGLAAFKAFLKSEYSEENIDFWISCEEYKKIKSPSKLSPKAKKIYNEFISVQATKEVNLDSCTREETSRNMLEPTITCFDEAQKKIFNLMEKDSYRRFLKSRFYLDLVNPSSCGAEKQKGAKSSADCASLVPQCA
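MLSMR compounds (23 nl, pin-transferred) preincubated 10 min at room temperature with a 500nM (2x) first reagent, then RGS4 at 900nM (2x) plus Transcreener GDP mix added; fluorescence polarization (620/688 nm) read before and after 90 min at 30 °C.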
USP2a inh: blocks human ubiquitin-specific protease USP2a; O75604; USP2 core, Ub-CHOP2 coupled fluorogenic reporter, 485/531; Potency, µM (highest dose often 38.3 µM), inactives show at the highest dose activity change, negative = inhibition, actives largely listed as inhibitors; 0.01% of 330,000 active; AID 463254;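 further: plate controls were DMSO wells for no effect and full inhibition by NEM control for full effect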
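Deubiquitinase activity read as fluorescence (485/531 nm) after Ub-CHOP2 cleavage activates the enterokinase reporter on its substrate; USP2 core 10nM, Ub-CHOP2 and substrate 25nM each, 30min compound preincubation then 60min RT; data normalized to NEM, curves fitted.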
BCR signal inh: chronic active BCR signaling inhibition; ABC-DLBCL IkBa-CBG/CBR reporter, luminescence ratio, 4 h; Potency, µM (series often up to 46.1 µM), inactives show top-dose activity change, negative = inhibition, usual class: inhibitors; 0.05% of 340,000 active; AID 493014; active means well fitted inhibition curve with a large enough effect in the signal ratio, with a control signal flat, not every such curve was filed as active; inconclusive means small, poorly fitted or top-dose-only effect, or effect the other way, or a change in a side signal; the % refers to the signal ratio;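 further: plate controls were basal doxycycline-induced cells for no effect and cells given 10 µM MG132 for full effect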
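Doxycycline induced both beetle luciferases in TMD8 lymphoma cells; IKK-driven degradation limits the IkappaBalpha-fused green signal, while red luminescence normalises for cell number and nonspecific effects. Compounds tested up to 46 uM, 4 hrs.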
* marks the source's active call; other numbers are inactive results; i = inactive; ? = inconclusive; . = not tested or not shown; ! = not active in a repeat; [ ] = another dose, or the depositor's remark. This is a sample that favours compounds with a hit; in the whole collection about 0.25% have one here. Unless noted, the call rests on the fitted dose curve; in most records, active means well fitted curve in the direction sought with a large enough effect; inconclusive means small, poorly fitted or top-dose-only effect, or another doubt; inactive means no such curve, though single readings can be large; an effect the other way counts as inactive or inconclusive. Unless noted, on the % scale 0 is the no-effect control and ±100 the full control effect; potency means the concentration at half of the fitted maximal effect.

SMILES	PGK inhibitor	Tb PFK block	RGS4 inhibitor	USP2a inh	BCR signal inh
CCOc1ccc(N(CC(=O)Nc2ccccc2OC)S(=O)(=O)c2ccccc2)cc1	0.6%	3.6%	-14.3%	2.0%	15.8µM*
Cc1ccc(SCC(CC(C)C)N2CCN(C)CCC2=O)cc1 (stereo not drawn)	.	.	-0.4%	.	.
Cc1ccc(S(=O)(=O)C(CNC(=O)COc2ccccc2)c2cccs2)cc1 (stereo not drawn)	10µM*	.	5.6%	.	18.9%
COc1ccc(N(CC(=O)Nc2ccc(OC)cc2OC)S(=O)(=O)c2ccccc2)cc1	-4.1%	-6.1%	-7.4%	0.3%	?
COc1ccc(-c2noc(CSc3nc(N)c(-c4ccccc4)c(=O)[nH]3)n2)cc1OC	-2.3%	-0.4%	0.0%	-1.2%	20.6µM*
CC(C)(C)OC(=O)NC(Cc1ccccc1)C(O)c1ccco1 (stereo not drawn)	.	.	-16.5%	.	.
C#CCOCCOCCOCCNc1nc(N2CCN(C(=O)CCCCCCCCCCNC(=O)[C@@H](CCC(=O)O)n3cc(CCCCCN)nn3)CC2)nc(N2CCN(C(=O)CCCCCCCCCCNC(=O)[C@H]([C@@H](C)CC)n3cc(CCCCCN)nn3)CC2)n1	-2.8%	?	-38.8%	?	?
COc1cc(C)ccc1OCCn1c(-c2ccc(Cl)cc2)nc2ccccc2c1=O	4.9%	.	-8.2%	.	.
CN1CCN(C(c2ccccn2)c2cc(Cl)c3cccnc3c2O)CC1 (stereo not drawn)	-3.9%	-11.7%	?	-8.2%	7.08µM*
C#CCOCCOCCOCCNc1nc(N2CCOCC2)nc(N2CCN(C(=O)CCCCCCCCCCNC(=O)[C@@H]([C@H](C)CC)n3cc(CCCCCN)nn3)CC2)n1	-8.0%	-18.7%	0.8%	-3.9%	-12.0%
CC1(C(=O)NC2CCCCC2)Cc2ccccc2C(=O)N1Cc1ccc(Cl)cc1 (stereo not drawn)	.	.	25.3%	.	.
C=C1CCN(C(Cc2ccccc2)C(=O)Nc2ccc(OC)cc2)S(=O)(=O)c2ccccc21 (stereo not drawn)	.	.	-5.6%	.	.
O=Cc1ccc(O)cc1O	-5.4%	0.2%	-9.2%	0.7%	5.8%
COc1ccc(NS(=O)(=O)c2ccc3c(c2)[C@H]2C=CC[C@H]2[C@@H](c2ccc(C(=O)O)cc2)N3)cc1	28.2µM*!	-7.5%	?	-1.5%	14.6%
O=C1OCC2OC(O)C(O)C(O)C2OC(=O)c2cc(O)c(O)c(O)c2-c2c(O)c(O)c3oc(=O)c4c(c(O)c(O)c5oc(=O)c2c3c54)-c2c1cc(O)c(O)c2O (stereo not drawn)	.	0.953µM*	.	0.501µM*	0.1%
O=C1C[C@@H](c2ccccc2Cl)N1S(=O)(=O)c1ccccc1[N+](=O)[O-]	.	.	14.8%	.	.
COc1cc2cc(C(=O)N3CCOCC3)cc(-c3ccc(C)cc3)c2cc1OC	1.9%	0.5%	14.9%	0.0%	15.8µM*
COc1ccc(C2=CC(=O)C=CC2=O)cc1	.	6.75µM*	.	9.8%	?
COc1ccc(-c2cccc(C3C4C=CCCC4(C)C(=O)N3Cc3ccccc3)c2)cc1 (stereo not drawn)	.	.	-24.8%	.	.
COc1ccc(-c2noc(CSc3nc4ccccc4[nH]3)n2)cc1OC	-9.6%	.	-19.5%	.	.
COc1ccc(-c2cc(C(=O)N3CCOCC3)c3ccccc3n2)cc1OC	-4.1%	-1.5%	-21.5%	-0.8%	-18.6%
CN1C(=O)NC(=O)/C(=C/c2ccc([N+](=O)[O-])o2)C1=O	14.1µM*	?	?	5.2%	11.7%
C=C(C)C(=O)Nc1cccc(C2=NOC3(C2)C[C@H](C(N)=O)N(C(=O)CC)C3)c1 (stereo partly drawn)	5.62µM*	?	?	8.5%	?
Cc1ccc(NC(=O)CN2C(=O)CC(c3ccco3)Sc3ccccc32)cc1Cl (stereo not drawn)	i	.	9.5%	.	.
O=C1Cc2cc(CCN3CCN(c4nsc5ccccc45)CC3)c(Cl)cc2N1	.	4.7%	16.8µM*	-6.4%	13.1%
SMILES	PGK inhibitor	Tb PFK block	RGS4 inhibitor	USP2a inh	BCR signal inh
C#CCOCCOCCOCCNc1nc(N2CCN(C(=O)CCCCCCCCCCNC(=O)[C@H]([C@@H](C)CC)n3cc(CCCCCN)nn3)CC2)nc(N2CCN(C(=O)CCCCCCCCCCNC(=O)[C@H](CCCCN)n3cc(CCCC(=O)O)nn3)CC2)n1	-5.6%	-13.1%	-34.0%	10µM*	?
O=CN/C=C/c1cc(O)ccc1O	-8.0%	30.1µM*	?	10.3%	?
CN1CCc2cc(Cl)c(O)cc2[C@@H](c2ccccc2)C1	5.1%	-1.7%	2.99µM*!	0.3%	?
O=C(CF)N(O)c1ccc(C=Cc2ccccc2)cc1	-4.7%	.	-19.7%	.	.
Cc1ccc2oc(C(Cl)(Cl)Cl)cc(=O)c2c1	-3.7%	-0.7%	7.8%	2.6%	22.4µM*
C=C[C@@]1(C)CC(=O)[C@@]2(O)[C@@]3(C)[C@@H](O)CCC(C)(C)[C@@H]3[C@H](OC(=O)CCN(C)C)[C@H](OC(C)=O)[C@@]2(C)O1	.	.	8.44µM*	.	.
Cc1cn2c(=O)cc(COC(=O)c3cccc(NC(=O)c4ccc(C(C)(C)C)cc4)c3)nc2s1	-8.9%	.	-3.7%	.	.
COc1ccc(-c2ccc(OC)c(C3C4C=CCCC4(C)C(=O)N3Cc3ccccc3)c2)cc1 (stereo not drawn)	.	.	-2.3%	.	.
COc1c(O)cc2c(c1O)C1OC(CO)C(O)C(O)C1OC2=O (stereo not drawn)	i	-0.5%	7.0%	1.3%	-0.8%
C#CCOCCOCCOCCNc1nc(N2CCN(C(=O)CCCCCCCCCCNC(=O)[C@H]([C@@H](C)CC)n3cc(CCCCCN)nn3)CC2)nc(N2CCN(C(=O)CCCCCCCCCCNC(=O)[C@@H]([C@H](C)CC)n3cc(CCCCCN)nn3)CC2)n1	.	?	.	5.01µM*	?
COc1cc2c(c(OC)c1OC)-c1ccc(NC(=O)c3ccccc3)c(=O)cc1[C@@H](NC(C)=O)CC2	-5.6%	1.8%	-12.6%	0.7%	22.4µM*
CCOC(=O)N(O)c1ccc(C=Cc2ccccc2)cc1	28.2µM*	.	-10.8%	.	.
C[C@@H](/C=C/c1ccc2ccccc2c1)C1COC(=O)C[C@H]1O (stereo partly drawn)	.	.	-14.9%	.	.
COC(=O)C1=C(C)NC(C)=C(C(=O)OC)C1c1ccc(N(C)C)cc1	-8.5%	-12.8%	3.2%	-0.3%	20.6µM*
COc1ccc(OC)c(N2C(=O)[C@@H]3C(c4ccccc4Cl)=NO[C@@H]3C2=O)c1	12.6µM*	-12.1%	-8.6%[11.4 µM]	-0.6%	-3.5%
Cc1ccc(S(=O)(=O)Cc2ccc(C(=O)N3CCN(c4cccc(C)c4C)CC3)o2)cc1	-16.1%	-0.5%	-15.1%	2.3%	12.6µM*

Screening data deposited in PubChem BioAssay by National Center for Advancing Translational Sciences (NCATS).
